Test results: PubChem BioAssay (NCI)
This is part of a sample that, as a whole, favours compounds with a hit. Of some 79,000 tested, about 15% had one in any assay. Cut-off read from the data, not from the text of the source: active = growth inhibition above about 70%; inactive = the rest.

Assays:
[1] = NCI Yeast Anticancer Drug Screen. Data for the rad50 strain (AID 155);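 note: 0% = growth of vehicle-only cultures of the same strain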; details: S. cerevisiae rad50 strain growth inhibition; at 50.0 µM; stronger effect = higher value
Outline: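 A DNA repair-deficient yeast mutant serves as the test organism; compound-induced growth inhibition is calculated against vehicle-treated cells.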

[2] = NCI Yeast Anticancer Drug Screen. Data for the mec2-1 strain (AID 157); details: S. cerevisiae mec2-1 strain, at 50.0 µM, stronger effect = higher value
Outline: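 Each compound was tested on mec2-1 yeast, a strain altered in DNA damage repair or cell cycle control. Growth inhibition is reported relative to vehicle.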

[3] = NCI Yeast Anticancer Drug Screen. Data for the sgs1 mgt1 strain (AID 161);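 note: 0% = growth of cultures given vehicle only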; details: S. cerevisiae sgs1 mgt1 strain, at 50.0 µM, stronger effect = higher value
Outline: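 Read-out: growth inhibition vs vehicle controls. Cells: mutant yeast strain deficient in DNA damage repair.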

[4] = NCI Yeast Anticancer Drug Screen. Data for the cln2 rad14 strain (AID 165);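 note: 0% = growth equal to vehicle treated cultures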; details: S. cerevisiae cln2 rad14 strain, at 50.0 µM, stronger effect = higher value
Outline: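 Test compounds were added to cln2 rad14 yeast cultures; inhibition of growth was then determined by comparison with vehicle treatment.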

[5] = NCI Yeast Anticancer Drug Screen. Data for the bub3 strain (AID 167); details: S. cerevisiae bub3 mutant strain, at 50.0 µM, stronger effect = higher value
Outline: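 Inhibition values come from growth of compound-treated mutant yeast normalised to vehicle-treated controls.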

[6] = NCI Yeast Anticancer Drug Screen. Data for the mlh1 rad18 strain (AID 175); details: S. cerevisiae mlh1 rad18 strain growth inhibition; at 50.0 µM; stronger effect = higher value
Outline: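 Inhibition values reflect reduced growth of mutant yeast versus vehicle-treated controls following compound exposure; the mutations affect DNA damage repair.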

Measured: growth inhibition

CCCCCCCCCCCCCCCCCC(=O)OCC1OC(OC2(OC(=O)CCCCCCCCCCCCCCCCC)OC(COC(=O)CCCCCCCCCCCCCCCCC)C(OC(=O)CCCCCCCCCCCCCCCCC)C2OC(=O)CCCCCCCCCCCCCCCCC)C(OC(=O)CCCCCCCCCCCCCCCCC)C(OC(=O)CCCCCCCCCCCCCCCCC)C1OC(=O)CCCCCCCCCCCCCCCCC (stereo not given)
inactive: [1] 17.2% | [2] 6% | [3] 25.4% | [4] -2.75% | [5] 17.9% | [6] 23.8%

CC(C)CC(=O)CCc1ccccc1
inactive: [1] -45% | [2] -19.9% | [3] -46.9% | [4] -6.35% | [5] -29.1% | [6] -3.55%

CCS(=O)O
inactive: [1] -21.2% | [2] 15.9% | [3] 1.3% | [4] -4.25% | [5] -6.8% | [6] -8.9%

C/C=C(/C)C1(O)CCCCC1O (stereo not given)
inactive: [1] -4.2% | [2] 1.15% | [3] 1.2% | [4] -2.7% | [5] -4% | [6] -11.3%

COc1ccc2ccc3ccc(OC)nc3c2n1
inactive: [1] 40% | [2] 40.2% | [3] 36.1% | [4] -7.05% | [5] 30.2% | [6] 16.1%

CCOC(=O)c1cc(O)cc(=O)n1C1OC(COC(=O)c2ccccc2)C(OC(=O)c2ccccc2)C1OC(=O)c1ccccc1 (stereo not given)
inactive: [1] 49.5% | [2] -19.4% | [3] 32.6% | [4] 3.35% | [5] -9.15% | [6] -10.8%

COc1cc(/C=C/C(C)=O)ccc1OP(=O)(O)O
inactive: [1] -22.4% | [2] -24.4% | [3] -29.8% | [4] 0.1% | [5] -32.1% | [6] 7.65%

Cc1cc(=S)cc(C)[nH]1
inactive: [1] 17.1% | [2] 5.5% | [3] 11.3% | [4] 2.1% | [5] 0.45% | [6] 33.4%

Cc1ccc(S(=O)(=O)OI(O)CC(F)(F)F)cc1
inactive: [1] -39.1% | [2] 15.5% | [3] -2.5% | [4] -2.05% | [5] 6.5% | [6] 25.9%

CC1C(=O)CCC2CCCCC21 (stereo not given)
inactive: [1] 18.1% | [2] -17.4% | [3] 8.05% | [4] 7.95% | [5] 12.2% | [6] 17.2%

COC1C=C(Br)C(=O)C(C)O1 (stereo not given)
inactive: [1] 5.7% | [2] 1.3% | [3] -25.6% | [4] -2.3% | [5] 21.2% | [6] -1.8%

O=C(Cl)c1ccc2c(c1)C(=O)OC2=O
inactive: [1] 22.5% | [2] -8.9% | [3] -11.2% | [4] 5.4% | [5] 9.55% | [6] -10.4%

CCOC(OCC)C(=O)NNC(C)C
inactive: [1] 15.4% | [2] -7.85% | [3] -2.15% | [4] -39.9% | [5] 10% | [6] -13.9%

CSc1nc(-c2ccc(C)cc2)c(C#N)c(=O)[nH]1
inactive: [1] 6.25% | [2] 4.9% | [3] -9.45% | [4] 24.2% | [5] 0.4% | [6] -55.9%

O=C(O)C1C2C=CC(O2)C1C(=O)NCc1ccccn1 (stereo not given)
inactive: [1] -3.5% | [2] -26.5% | [3] -7.3% | [4] -22.6% | [5] -37% | [6] 9.85%

CN(c1ccccc1)c1cc2nc3ccccc3nc2cc1O
inactive: [1] 15.3% | [2] 17.4% | [3] 4.3% | [4] 14.3% | [5] 2% | [6] -1.6%

Cc1onc(-c2c(Cl)cccc2Cl)c1C(=O)Nc1ccc(Cl)c(Cl)c1Cl
inactive: [1] -12.4% | [2] -14.7% | [3] -3.2% | [4] 12.1% | [5] 2.25% | [6] -8.25%

COC(=O)C(=O)C(C(=O)C(=O)Nc1ccccc1C(N)=O)c1nc2ccc(C(=O)c3ccccc3)cc2[nH]c1=O (stereo not given)
inactive: [1] -3.9% | [2] 20% | [3] -7.4% | [4] -17.1% | [5] -6.1% | [6] 9.5%

O=C/C=C/c1ccc2c(c1)OC(CO)C(c1ccc(O)c(O)c1)O2 (stereo not given)
inactive: [1] 9.15% | [2] 2.2% | [3] 6.7% | [4] 8.15% | [5] 9.7% | [6] 3.2%

C#CCNCCCn1c(=O)nc2n(-c3ccccc3)c3ccccc3nc-2c1=O
inactive: [1] 56% | [2] 19.2% | [3] 27.1% | [4] 29.4% | [5] 0.55% | [6] 43%
